Assay outcomes as filed in PubChem.
The list is not random: actives were taken first. Their share in the collection is about 1.4%.
Mtb MbtI inh – MbtI salicylate synthase inhibition; P9WFX0; 100,000 tested, 0.89% active; purified MbtI enzyme, fluorescence intensity read-out; inhibition, % (test concentration not listed); in the data active means inhibition mostly above about 56%, no sharp cut-off; inactive means mostly below about 77%
MenB inh – Mtb MenB enzyme inhibition. P9WNP5. MenB enzyme assay, absorbance read-out. inhibition, % (concentration not given with the values). 100,000 tested, 0.43% active. AID 540299; in the data active means inhibition above about 21%, passing the limit was not always enough
PV pol inh – poliovirus RNA polymerase inhibition; P03300; poliovirus polymerase elongation, fluorescence polarization; stronger effect = lower value; % elongation, % (compound at 16.7 µg/mL); 150,000 tested, 0.66% active; AID 588519; in the data active means % elongation below about 90%
Target sequence (P03300 1749-2209 limits assumed): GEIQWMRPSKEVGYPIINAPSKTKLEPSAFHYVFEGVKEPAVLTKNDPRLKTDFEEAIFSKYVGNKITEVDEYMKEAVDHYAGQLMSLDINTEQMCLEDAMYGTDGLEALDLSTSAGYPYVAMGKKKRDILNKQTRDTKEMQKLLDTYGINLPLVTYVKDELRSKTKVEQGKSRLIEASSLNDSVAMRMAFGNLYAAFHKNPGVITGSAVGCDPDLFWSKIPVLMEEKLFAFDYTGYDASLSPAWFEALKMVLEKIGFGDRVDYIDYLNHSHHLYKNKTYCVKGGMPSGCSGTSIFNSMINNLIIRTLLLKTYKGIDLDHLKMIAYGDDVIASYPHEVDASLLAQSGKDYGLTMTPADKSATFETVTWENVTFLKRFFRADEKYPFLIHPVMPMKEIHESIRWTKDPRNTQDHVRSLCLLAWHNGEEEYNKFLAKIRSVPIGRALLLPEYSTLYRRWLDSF
AID504770 – growth inhibitors of E. coli YBA685 in a screen for V. cholerae RctB (chromosome II replication) inhibitors | E. coli YBA685 rctB-dependent plasmid, OD600 growth, 3 h; stronger effect = lower value | z-score (no concentration beside the values) | 130,000 tested, 0.27% active | AID 504770; in the data active means z-score below about -2, passing the limit was not always enough
Active calls of the source: *.

`COc1ccc(/C=C2\N=C(c3ccccc3)N(c3nc4ccc(C(=O)O)cc4s3)C2=O)cc1` gave MenB inh -29.1, PV pol inh 94.0 and AID504770 -0.65.
For N#Cc1ccc(C(=O)OC2CCCCC2=O)cc1 (centres undefined) the results were Mtb MbtI inh 10.8, MenB inh 1.3, PV pol inh 102.0 and AID504770 0.75.
CC(C)N(C(=O)CSc1n[nH]c(-c2cccs2)n1)C(C)C was read as Mtb MbtI inh -52.9, MenB inh -1.2, PV pol inh 105.0 and AID504770 -4*.
COCCN1C=C(C(=O)OC)C(c2ccsc2)C(C(=O)OC)=C1 was read as Mtb MbtI inh 9.0, MenB inh -11.4, PV pol inh 101.0 and AID504770 0.
COc1cccc(N2C(=O)/C(=C/C=C/c3ccco3)C(=O)NC2=S)c1 was read as Mtb MbtI inh 100.6*, MenB inh -61.3, PV pol inh 113.0 and AID504770 -0.8.
For CCc1ccc(OC(=O)CSc2nnc(-c3ccc4c(c3)OCO4)o2)cc1 the results were PV pol inh 102.0.
For Cc1ccsc1C=Nc1ccc(OC(F)(F)F)cc1 the results were Mtb MbtI inh -10.4, PV pol inh 102.0 and AID504770 -0.3.
For Cc1csc(SCC(=O)c2ccc3c(c2)OCO3)n1 the results were Mtb MbtI inh 5.6, MenB inh -0.2, PV pol inh 102.0 and AID504770 0.5.
Screening COc1cc(/C=C2/SC(=S)N(NC(C)=O)C2=O)ccc1O returned MenB inh inactive, PV pol inh 155.0 and AID504770 -0.2.
For COCC(=O)Nc1ccccc1C(C)C the results were Mtb MbtI inh -6.6, MenB inh 1.3, PV pol inh 98.0 and AID504770 -0.75.
Screening N#CC(/C(=N/S(=O)(=O)c1cccs1)c1ccccc1)c1nnc(N2CCOCC2)n1-c1ccccc1 (centres undefined) returned Mtb MbtI inh 11.1, MenB inh -7.5, PV pol inh 102.0 and AID504770 0.3.
CCCn1c(=O)[nH][nH]c1=S was read as Mtb MbtI inh 87.8*, MenB inh 3.4, PV pol inh 100.0 and AID504770 -0.15.
COC(=O)Nc1sc2c(c1C(=O)OC)CCC2 was read as Mtb MbtI inh 21.0, MenB inh -20.9, PV pol inh 101.0 and AID504770 0.65.
C=CCn1c2nc3ccccc3nc2c2c(=O)n(C3CCCC3)cnc21 was read as Mtb MbtI inh -21.4, MenB inh -25.1, PV pol inh 105.0 and AID504770 0.4.
O=C(OCc1ccccc1)N1CCOCCN(C(=O)OCc2ccccc2)CCOCC1 was read as Mtb MbtI inh -23.7, MenB inh -20.3, PV pol inh 100.0 and AID504770 -0.1.
`C1=C(C23CC4CC(CC(C4)C2)C3)SC2=NCCN12` gave Mtb MbtI inh 68.7*, MenB inh -6.9, PV pol inh 99.0 and AID504770 0.2.
For CCOC(=O)C1SC(C)=NC1=O (centres undefined) the results were Mtb MbtI inh 88.0, MenB inh -33.8, PV pol inh 97.0 and AID504770 -0.4.
Screening CCOC(=O)C1=NN(c2ccccc2)C(=O)/C1=C\c1ccc(N(C)C)cc1 returned Mtb MbtI inh 98.0*, MenB inh -108.8, PV pol inh 103.0 and AID504770 0.45.
COc1ccc(/C=N/n2cn[nH]c2=S)cc1 was read as Mtb MbtI inh 70.8*, MenB inh -39.8, PV pol inh 105.0 and AID504770 1.4.
Screening O=C(/C=C(\O)c1ccccc1)C(F)(F)C(F)F returned Mtb MbtI inh 16.6, MenB inh -20.7, PV pol inh 98.0 and AID504770 -3.45*.
`COC(=O)c1cc2cccc(OC)c2oc1=O` gave Mtb MbtI inh 9.6, MenB inh 15.3, PV pol inh 101.0 and AID504770 -0.65.
`CN(C)S(=O)(=O)c1cc(C(=O)N2CCN(Cc3ccccc3)CC2)c(Cl)cc1Cl` gave AID504770 0.25.
For CN=C1c2c(C)c3cc(OC)ccc3n2CCN1C the results were Mtb MbtI inh -75.1, MenB inh 7.9, PV pol inh 104.0 and AID504770 0.5.
Screening CCOc1ccc(C(=S)N2CCCC2)cc1 returned Mtb MbtI inh -6.2, MenB inh -44.2, PV pol inh 103.0 and AID504770 2.3.
Screening Cc1ccccc1NC(=O)c1sc(N)c(C(N)=O)c1C returned Mtb MbtI inh 87.2*, MenB inh -18.8, PV pol inh 97.0 and AID504770 -1.15.
Screening Cc1ccccc1NC(=S)N/N=C/c1ccc(O)cc1O returned Mtb MbtI inh 21.1, MenB inh -58.5, PV pol inh 81.0* and AID504770 1.95.
For COc1ccc(-c2noc(=O)n2CCCC#N)cc1OC the results were Mtb MbtI inh 0.1, MenB inh 31.1*, PV pol inh 103.0 and AID504770 1.3.
Screening O=C(O)CN1CCCCC1 returned Mtb MbtI inh 3.5, MenB inh 30.9*, PV pol inh 100.0 and AID504770 0.5.
For CCOc1ccc(Cn2c(=O)[nH]c3c2c(=O)n(C)c(=O)n3C)cc1OCC the results were AID504770 -0.1.
Screening COc1ccc(C2C(=O)c3ccccc3C2=O)cc1 returned Mtb MbtI inh 2.8, MenB inh 4.9, PV pol inh 100.0 and AID504770 -0.5.
`CN(N)P(=S)(c1ccccc1)N(C)N` gave Mtb MbtI inh 93.4*, MenB inh 4.4, PV pol inh 76.0* and AID504770 1.45.
For Cc1ccc(-c2ncc(-c3ccccc3)o2)cc1 the results were Mtb MbtI inh 93.6, PV pol inh 100.0 and AID504770 1.1.
For CC(C)Cn1c(=O)c2ccccc2n2c(CCC(=O)N3CCN(c4ccc(F)cc4)CC3)nnc12 the results were Mtb MbtI inh 1.0, MenB inh 13.5, PV pol inh 101.0 and AID504770 -0.7.
Screening Cc1sc(-n2cccc2)c(C(=O)NC2CCCCCC2)c1C returned Mtb MbtI inh 0.0, MenB inh -2.8 and AID504770 0.9.
`CC(C)n1cn[nH]c1=S` gave Mtb MbtI inh 59.2*, MenB inh -23.5, PV pol inh 96.0 and AID504770 0.15.
Cc1[nH]c(=S)sc1CC(=O)NC1CCCCC1C (centres undefined) was read as Mtb MbtI inh 83.7*, MenB inh -2.2, PV pol inh 98.0 and AID504770 1.7.
`CC(=O)c1ccc(NC(=O)CSc2nnc(NC(=O)NC3CCCCC3)s2)cc1` gave PV pol inh 109.0.
`COC(=O)c1cccc(N2C(=O)C3C4C=CC(C)(O4)C3C2=O)c1` (centres undefined) gave Mtb MbtI inh 98.8*, MenB inh -4.9, PV pol inh 101.0 and AID504770 -0.65.
